The record followed here is PubChem BioAssay.

The other results are listed elsewhere or left out. The source made the active and inactive calls. Unless noted, no stated cut-off is given here; in the data, active means response below about 50% or above about 160%; inactive means in between.

Assay [1] has as its target Regulator of G-protein signaling 16 (Homo sapiens) (UniProt O15492). Description: modulators of RGS–Galpha-o binding, primary screen, biochemical, multiplexed beads, flow cytometry, RGS4/7/8/16/19 (AID 1504).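 Further: fluorescently labeled Galpha-o bound to GDP with aluminium fluoride binding biotinylated RGS beads.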 Particulars: multiplexed bead flow cytometry, measured here: RGS16 interaction, at 10 µM. (In flow cytometry, cells or beads pass a laser one at a time.)
The target of assay [2] is Regulator of G-protein signaling 19 (Homo sapiens) (UniProt P49795). The description is as above. Particulars: multiplexed bead flow cytometry, measured here: RGS19 interaction, at 10 µM.
The target in assay [3] is Regulator of G-protein signaling 7 (Homo sapiens) (UniProt P49802). The description is as above. As to conditions: multiplexed bead flow cytometry, measured here: RGS7 interaction, at 10 µM.
In assay [4] the target is Regulator of G-protein signaling 8 (Homo sapiens) (UniProt P57771). Described as above. Particulars: multiplexed bead flow cytometry, measured here: RGS8 interaction, at 10 µM.
Assay [5] in a line: disruption of biotin probe capture by avidin, counter-screen for RGS protein interaction modulators, biochemical, flow cytometry, bead-based (AID 1783;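 active means inhibition above 50%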;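 further: median green fluorescence of gated singlet beads compared with DMSO control wells; 0% = DMSO wells and 100% = complete loss of bead fluorescence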). Particulars: streptavidin beads, fluorescein-biotin binding; at 10 µM, stronger effect = higher value. Background: A counterscreen serves to expose hits that act by an unwanted route or on another target.
Assay [6] deals with Guanine nucleotide-binding protein G(o) subunit alpha (Homo sapiens) (UniProt P09471). Description: RGS8-Galphao binding modulators, confirmation, biochemical, multiplexed bead flow cytometry, single concentration (AID 1836; in the data active means binding response below about 72% or above about 130%; inactive means in between;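 further: Galphao activated as GDP AlF4 complex before binding bead RGS8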). Particulars: bead-based flow cytometry RGS8-Galphao binding, fluorescence; at 10 µM; actives lie on both sides.
The target is the same in assay [7]. As to the kind of experiment: RGS7-Galphao binding modulators, confirmation, biochemical, multiplexed bead flow cytometry, single concentration (AID 1837; in the data active means response below about 75% or above about 130%; inactive means in between;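 further: fluorescent Galphao activated with GDP and aluminum fluoride binding bead-coupled RGS7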). As to conditions: bead-based flow cytometry RGS7-Galphao binding; at 10 µM; actives lie on both sides.
The target of assay [8] is Regulator of G-protein signaling 16 (Homo sapiens) + Guanine nucleotide-binding protein G(o) subunit alpha (Homo sapiens) (UniProt O15492+P09471). As to the kind of experiment: modulators of RGS16-Galphao protein binding, confirmation, biochemical, single concentration, multiplexed bead flow cytometry (AID 1838; in the data active means response below about 74% or above about 130%; inactive means in between;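 further: Galphao activated as the GDP aluminium fluoride complex binding bead-coupled RGS16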). As to conditions: bead-based flow cytometry, at 10 µM, actives lie on both sides.

Assay [9] addresses Guanine nucleotide-binding protein G(o) subunit alpha (Homo sapiens) (UniProt P09471). Description: modulators of RGS4-Galphao protein binding, confirmation, biochemical, single concentration, multiplexed bead flow cytometry (AID 1840; in the data active means binding response below about 74% or above about 130%; inactive means in between). As to conditions: at 10 µM, actives lie on both sides.
Assay [10] concerns the target Guanine nucleotide-binding protein G(o) subunit alpha (Homo sapiens) + Regulator of G-protein signaling 19 (Homo sapiens) (UniProt P09471+P49795). As to the kind of experiment: regulators of RGS19-Galphao binding, confirmation, biochemical, single point, multiplexed bead flow cytometry (AID 1841).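 Further: 100% = no compound control and 0% = blank background.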 Particulars: bead-based flow cytometry RGS19-Galphao binding; at 10 µM; actives lie on both sides.

Guanine nucleotide-binding protein G(o) subunit alpha (Homo sapiens), sequence (P09471 whole entry, looked up): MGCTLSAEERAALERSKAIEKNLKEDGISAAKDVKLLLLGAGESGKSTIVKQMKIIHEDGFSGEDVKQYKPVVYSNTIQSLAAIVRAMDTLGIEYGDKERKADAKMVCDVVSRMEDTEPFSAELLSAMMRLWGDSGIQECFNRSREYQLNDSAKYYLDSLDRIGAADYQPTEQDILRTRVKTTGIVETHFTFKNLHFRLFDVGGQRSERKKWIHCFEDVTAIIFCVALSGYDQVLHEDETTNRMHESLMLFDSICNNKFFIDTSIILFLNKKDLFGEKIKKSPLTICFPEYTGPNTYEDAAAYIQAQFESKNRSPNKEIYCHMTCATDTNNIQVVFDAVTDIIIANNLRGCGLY
Guanine nucleotide-binding protein G(o) subunit alpha (Homo sapiens) + Regulator of G-protein signaling 19 (Homo sapiens), sequence (P09471 whole entry, looked up): as above
Guanine nucleotide-binding protein G(o) subunit alpha (Homo sapiens) + Regulator of G-protein signaling 19 (Homo sapiens), sequence (P49795 whole entry, looked up): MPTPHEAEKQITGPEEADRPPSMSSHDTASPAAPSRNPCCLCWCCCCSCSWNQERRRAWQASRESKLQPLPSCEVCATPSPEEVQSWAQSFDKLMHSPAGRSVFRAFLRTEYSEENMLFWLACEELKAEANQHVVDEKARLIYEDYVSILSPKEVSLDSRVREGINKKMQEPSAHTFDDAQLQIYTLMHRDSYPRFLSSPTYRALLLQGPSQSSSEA
Regulator of G-protein signaling 16 (Homo sapiens) + Guanine nucleotide-binding protein G(o) subunit alpha (Homo sapiens), sequence (O15492 whole entry, looked up): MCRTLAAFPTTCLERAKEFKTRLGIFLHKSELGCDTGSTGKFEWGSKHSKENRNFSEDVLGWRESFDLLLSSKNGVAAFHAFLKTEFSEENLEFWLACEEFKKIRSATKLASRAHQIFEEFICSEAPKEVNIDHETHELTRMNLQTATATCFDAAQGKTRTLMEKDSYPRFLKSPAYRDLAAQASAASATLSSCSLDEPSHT
Regulator of G-protein signaling 16 (Homo sapiens) + Guanine nucleotide-binding protein G(o) subunit alpha (Homo sapiens), sequence (P09471 whole entry, looked up): as the sequence (P09471 whole entry, looked up) above

Consider `NC(=O)Cc1ccc2sc(-c3ccccc3)nc2c1`, for which the RGS16–Galpha-o binding response in assay [1] was 23.6%. In assay [2], the RGS19–Galpha-o binding response worked out at 149%. Moreover, the RGS7–Galpha-o binding response in assay [3] is 92.4%. Moreover, the RGS8–Galpha-o binding response in assay [4] came out at 84%. In addition, the inhibition in assay [5] is -0.3% (inactive). The values for the binding response (% of control) in [6] and in assay [9] were 98.7% (inactive) and 55.9% (active), respectively. Also, the response (percent of control binding) was 43.6% (active) in assay [7] and 78.6% (inactive) in assay [10]. For the same compound, the response (% of control binding) in assay [8] was 80% (inactive).
As to `CCn1c(CSCc2c(Cl)cccc2Cl)n[nH]c1=S`, the RGS16–Galpha-o binding response in [1] is 46.1%. The RGS19–Galpha-o binding response in assay [2] is 1140%. Besides, the RGS7–Galpha-o binding response in [3] is -29.3%. Besides, in assay [4], the RGS8–Galpha-o binding response is 55.5%. In addition, in assay [5], the inhibition is 1.4% (inactive). Also, the binding response (% of control) in [6] was 89% (inactive); in [9], 94.2% (inactive). Also, the response (percent of control binding) in assay [7] is 89.5% (inactive); in assay [10] it was 83.5% (inactive). Also, the response (% of control binding) in assay [8] was 88.1% (inactive).
As for `O=C(Nc1ccccc1)c1cc2ccccc2[nH]1`, the RGS16–Galpha-o binding response in assay [1] was found to be 13.8%. The RGS19–Galpha-o binding response in assay [2] is -785%. The RGS7–Galpha-o binding response in [3] was 89.9%. In addition, in assay [4], the RGS8–Galpha-o binding response was determined as 67.8%. In addition, the inhibition in [5] was 0.6% (inactive). Also, the binding response (% of control) in [6] was 105% (inactive); in assay [9], 106% (inactive). The response (percent of control binding) in assay [7] is 103% (inactive); in assay [10] it was 99.5% (inactive). The response (% of control binding) in assay [8] was 106% (inactive).
Regarding `CCOC(=O)C1Sc2[nH]c(=O)sc2C(c2ccc(Cl)cc2)C1C(=O)OCC` (configuration not stated), the RGS16–Galpha-o binding response in assay [1] is -39.2%. Besides, the RGS19–Galpha-o binding response in assay [2] is 128%. Also, in assay [3], the RGS7–Galpha-o binding response is -17.7%. The RGS8–Galpha-o binding response in assay [4] was determined as 7.38%.
As to `COc1ccc(-c2nn(-c3ccccc3)cc2C(=O)Nc2nccs2)cc1OC`, in [1], the RGS16–Galpha-o binding response came out at 24.6%. Further, in assay [2], the RGS19–Galpha-o binding response worked out at 172%. Moreover, the RGS7–Galpha-o binding response in [3] was found to be 102%. This compound registered an RGS8–Galpha-o binding response in assay [4] of 75%. In addition, the inhibition in assay [5] is -2.4% (inactive). For the same compound, the figures for the binding response (% of control) in assay [6] and in assay [9] were 102% (inactive) and 101% (inactive), respectively. Moreover, the figures for the response (percent of control binding) in [7] and in assay [10] were 99.8% (inactive) and 112% (inactive), respectively. Moreover, the response (% of control binding) in assay [8] is 103% (inactive).
As to `CCN(CC)CCOc1ccc2c(c1)C(=NNC(=O)c1ccccn1)c1cc(OCCN(CC)CC)ccc1-2`, the RGS16–Galpha-o binding response in assay [1] worked out at 203%. Besides, the RGS19–Galpha-o binding response in assay [2] turned out to be 146%. The RGS7–Galpha-o binding response in [3] is 216%. The compound also yielded an RGS8–Galpha-o binding response in [4] of 154%.
Regarding `CCC(=O)Nc1c(S(=O)(=O)c2ccccc2)c2nc3ccccc3nc2n1Cc1ccccc1`, in assay [1], the RGS16–Galpha-o binding response came to 13.9%. Further, the RGS19–Galpha-o binding response in assay [2] turned out to be 285%. Also, the RGS7–Galpha-o binding response in [3] worked out at 87.2%. For the same compound, the RGS8–Galpha-o binding response in assay [4] came out at 70.1%. For the same compound, the inhibition in assay [5] is -0.3% (inactive). Further, the binding response (% of control) in [6] and in [9] was 103% (inactive) each time. Further, the response (percent of control binding) in assay [7] was 99.2% (inactive); in assay [10], 101% (inactive). In addition, the response (% of control binding) in assay [8] is 104% (inactive).
On to `Cc1ccc(N2C(=O)C3C(c4ccccc4)(C2=O)C3(c2ccccc2)c2ccccc2)cc1` (configuration not stated), for which the RGS16–Galpha-o binding response in assay [1] was determined as 13.2%. In addition, the RGS19–Galpha-o binding response in assay [2] was determined as 310%. For the same compound, the RGS7–Galpha-o binding response in assay [3] is 14.4%. In assay [4], this compound returned an RGS8–Galpha-o binding response of 23.3%. Further, the inhibition in assay [5] is -0.7% (inactive). Also, the binding response (% of control) in [6] was 91.8% (inactive); in [9], 68.2% (active). Further, the response (percent of control binding) in assay [7] is 60.8% (active); in assay [10], 75.7% (inactive). For the same compound, in assay [8], the response (% of control binding) was 80.2% (inactive).
Take `CC(C)Cc1nc(Nc2ccc(S(=O)(=O)N3CCCC3)cc2)c2nnn(Cc3ccccc3)c2n1`: the RGS16–Galpha-o binding response in assay [1] was 260%. Moreover, the RGS19–Galpha-o binding response in assay [2] was 48.9%. The RGS7–Galpha-o binding response in assay [3] is 137%. The compound further displayed an RGS8–Galpha-o binding response in assay [4] of 141%. Further, in assay [5], the inhibition was 1.3% (inactive). Besides, the binding response (% of control) in [6] is 94.8% (inactive); in [9], 90.6% (inactive). Moreover, the response (percent of control binding) in assay [7] is 91.8% (inactive); in assay [10], 95.9% (inactive). For the same compound, the response (% of control binding) in [8] is 91.9% (inactive).
On to `CN1CCN(C(CNS(=O)(=O)c2cccs2)c2cccnc2)CC1` (configuration not stated), for which, in assay [1], the RGS16–Galpha-o binding response was -5.62%. For the same compound, the RGS19–Galpha-o binding response in assay [2] was determined as 168%. Besides, the RGS7–Galpha-o binding response in assay [3] is -9.98%. In [4], this compound registered an RGS8–Galpha-o binding response of 10.6%.

One may read the inhibition as the drop in the measured response relative to a control, in per cent.
